# ATXN viability – viability counter-screen for ATXN expression inhibitors; S2 cells (HEK-293 line with an ATXN2-luciferase reporter) viability, CellTiter-Fluor protease fluorescence, 24 h; Potency, µM (top dose mostly 56.7 µM), usual class: cytotoxic; actives 0.49% (n = 400,000); further: nearly all actives have a fitted effect of over 40% in size
# HepG2 viability – kills HepG2 cells in TGF-b inhibitor counter-screen; actives 0.76% (n = 410,000); AID 588856; Potency, µM (highest dose often 46.1 µM), without a hit: at the highest dose activity change, negative = cytotoxicity, actives largely listed as cytotoxic; HepG2 CAGA-GFP viability, ATP luminescence, 18 h
#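 HepG2 CAGA-GFP cells (1000/well, DMEM with 1% FBS) received compound, then TGF-beta at 500 pg/mL final, and were incubated 18 hours at 37 degrees C. Viability was read by CellTiter-Glo luminescence. Media-only wells were set as complete cell-killing and DMSO as no toxicity.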
# 12-LOX inh – blocks human arachidonate 12S-lipoxygenase | Potency, µM (titrated, usually from 108 µM), for the others: at the highest dose activity change, negative = inhibition, usual class: inhibitors | actives 1.1% (n = 580,000) | P18054 | AID 1671190 | purified 12hLO, xylenol orange hydroperoxide absorbance; further: on the % scale 0 is the no-effect control and ±100 the full control effect
# Target sequence (P18054 whole entry, looked up): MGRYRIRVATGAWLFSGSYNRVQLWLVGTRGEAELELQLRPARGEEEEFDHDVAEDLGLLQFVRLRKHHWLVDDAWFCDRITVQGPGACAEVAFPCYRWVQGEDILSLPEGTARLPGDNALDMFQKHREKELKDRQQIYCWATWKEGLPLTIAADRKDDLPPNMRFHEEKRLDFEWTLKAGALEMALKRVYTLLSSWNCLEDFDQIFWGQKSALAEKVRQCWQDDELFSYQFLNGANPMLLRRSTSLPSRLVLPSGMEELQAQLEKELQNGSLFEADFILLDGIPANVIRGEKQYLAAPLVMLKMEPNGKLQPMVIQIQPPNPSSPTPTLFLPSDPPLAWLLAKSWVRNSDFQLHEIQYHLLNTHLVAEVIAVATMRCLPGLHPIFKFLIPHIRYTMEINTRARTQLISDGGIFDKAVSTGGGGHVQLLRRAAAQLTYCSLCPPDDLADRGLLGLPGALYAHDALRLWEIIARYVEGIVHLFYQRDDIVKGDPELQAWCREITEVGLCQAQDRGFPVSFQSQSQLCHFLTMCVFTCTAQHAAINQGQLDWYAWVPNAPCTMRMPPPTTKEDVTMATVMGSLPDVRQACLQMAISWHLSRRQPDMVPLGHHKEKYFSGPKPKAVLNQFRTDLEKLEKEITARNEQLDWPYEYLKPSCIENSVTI
#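 Hydroperoxide product was detected by ferrous iron/xylenol orange as the 573 to 405 nm absorbance ratio. Arachidonic acid at 40 uM (final) was turned over for 30 min at room temperature by 150 nM human 12hLO, pH 7.0 Hepes buffer, after 15 min compound preincubation.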
# ATXN2 expr inh – inhibitors of ATXN2 expression; Potency, µM (doses to about 57 µM), for inactives: top-dose activity change, negative = inhibition, most hits filed as inhibitors; actives 0.72% (n = 360,000); HEK-293 ATXN2-luciferase reporter, luminescence, 24 h; AID 1745845; further: on the % scale 0 is the no-effect control and ±100 the full control effect; nearly all actives have a fitted effect of over 55% in size
#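 qHTS (up to 57 uM final) was run with 24 h compound exposure of reporter cells at 37 °C. Each well was multiplexed: SteadyGlo luminescence measured ATXN2-luciferase expression after a fluorogenic Gly-Phe-AFC viability readout (25 uM final).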
# TGFb SMAD3 inh – TGF-b pathway inhibition; HepG2 CAGA-GFP TGF-b/SMAD3 reporter, GFP fluorescence, 18 h; TGF-beta stimulated, 500 pg/mL final; actives 1.2% (n = 410,000); AID 588855; Potency, µM (doses to about 46.1 µM), for inactives: top-dose activity, negative = inhibition, hits mostly inhibitors; further: on the % scale 0 is the no-effect control and ±100 the full control effect; nearly all actives have a fitted effect of over 65% in size
#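 Per well, imaged GFP fluorescence of HEPG2 CAGA-GFP cells gives the signal; cells get compound, then TGF-beta (500 pg/mL final), 18 h at 37 degrees C; %Activity versus -TGF-beta and +DMSO controls.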
# The depositor's hits bear a star; i = inactive; ? = inconclusive; nt = no result given; ! = not active in a repeat; [ ] = dose if it differs, or a comment. Compounds with a hit are over-represented: about 2.7% of the library has one in this group of screens. The call rests on the fitted dose curve; in most records, active means well fitted curve in the direction sought with a large enough effect; inconclusive means small, poorly fitted or top-dose-only effect, or another doubt; inactive means no such curve, though single readings can be large; an effect the other way counts as inactive or inconclusive. Potency means the concentration at half of the fitted maximal effect.
SMILES,ATXN viability,HepG2 viability,12-LOX inh,ATXN2 expr inh,TGFb SMAD3 inh
CC1=C(C(=O)N(C(C)C)C(C)C)CC(CC(=O)NC2CCCCC2)C(=O)N1Cc1ccc(C(C)(C)C)cc1 (centres undefined),?,12.6µM*,0.0%,?,?
Cc1ccc(C)c(N2CCN(c3ccc4cc(S(=O)(=O)N5CCCCC5)ccc4n3)CC2)c1,i,-2.7%,?,-25.4%,-9.4%
COc1ccc(NC(=S)Nc2ccccc2)c(OC)c1,i,-26.3%,-6.8%,21.7%,-16.9%
Cc1ccccc1C(=O)N/N=C/c1ccccn1,i,2.5%,-13.4%,-19.6%,-7.1%
CN(C)c1cccc(-c2cnc(Nc3ccncc3)c3c2CCO3)c1,nt,nt,50.7%[176 µM],nt,nt
CCC(CC)C(CNC(=O)c1ccccc1Br)N1CCOCC1 (centres undefined),nt,nt,0.3%,nt,nt
COc1cc(-c2cc(C(=O)Nc3ccc(O)cc3)c3ccccc3n2)cc(OC)c1OC,i,-19.1%,44.7µM*,-10.0%,9.7%
Fc1ccc(Nc2nc(NCc3ccco3)c3ccccc3n2)cc1,11.2µM*,17.8µM*,39.9%,nt,?
COC(=O)[C@]1(Cc2ccccc2)N[C@H](c2ccc(-c3cccc(Cl)c3)c(OC)c2)[C@@H]2C(=O)N(C)C(=O)[C@@H]21,i,-49.0%,39.8µM*,-6.9%,-5.1%
N#Cc1c(NCCN)nc(-c2ccco2)c2c1CCCC2,i,-29.0%,-12.6%,12.6µM*,?
CC(C)C(=O)NCCNC(=O)c1cc(-c2ccncc2)nc2ccccc12,nt,nt,-66.6%,nt,nt
CCN1C(=O)[C@H]2[C@@H](c3ccc(-c4ccc(F)cc4)c(OC)c3)N[C@@](C)(C(=O)OC)[C@H]2C1=O,i,-13.3%,11.2µM*,-10.6%,-13.2%
CN(C)CCCN(C(=O)COc1ccc(Cl)cc1)c1nc2ccc(F)cc2s1,i,-14.5%,?,-9.9%,-11.9%
CCOC(=O)c1cccn1C1C(=O)N(Cc2ccc(Cl)nc2)c2c(F)cccc21 (centres undefined),nt,nt,56.2µM*,nt,nt
O=C(CSc1cnc2ccccc2n1)OCc1cccc2ccccc12,nt,nt,-27.4%,nt,nt
COc1ccc(C23CC4CC(CC(C4)C2)C3)cc1C(=O)NCCN(C)C,nt,15.8µM*,?,nt,?
COC(=O)Cc1csc(NC(=O)Cc2c(C)c3ccc(O)cc3oc2=O)n1,nt,nt,-3.9%,nt,nt
Cc1ccc(-c2cc(C(=O)N3CCN(c4ccccc4O)CC3)c3ccccc3n2)o1,i,-26.8%,?,-13.4%,0.0%
Cc1ccc(C=Nc2ccc(C(C)C)cc2)s1,nt,nt,7.2%,nt,nt
CC(C)Cc1ccc(C(C)/C=C2/CCC(CN3CCCCC3)C2=O)cc1 (centres undefined),nt,-72.5%,?,?,15.8µM*
Cn1cc(SCC(=O)Nc2nc3ccccc3s2)c2ccccc21,i,-40.1%,?,25.1µM*,-24.0%
Cc1ccc(NC(=O)CN2C(=O)NC(Cc3c[nH]c4ccccc34)C2=O)cc1S(=O)(=O)N1CCCCC1 (centres undefined),?,-7.0%,-11.6%,-24.1%,10µM*
CCCC(C)NC(=O)CSCc1coc(-c2ccc(Cl)cc2)n1 (centres undefined),nt,nt,7.4%,nt,nt
Cc1ccc(C)c(S(=O)(=O)NCCc2coc(-c3ccccc3)n2)c1,nt,nt,7.3%,nt,nt
CCC1CCCCN1CCCNC(=O)c1ccc2c(c1)N(Cc1ccccc1)C(=O)c1ccccc1S2(=O)=O (centres undefined),nt,-51.4%,-16.7%,nt,nt
SMILES,ATXN viability,HepG2 viability,12-LOX inh,ATXN2 expr inh,TGFb SMAD3 inh
N#C/C(=C\c1cccnc1)C(=O)NC1CCCC1,nt,nt,-23.3%,nt,nt
COc1ccc(S(=O)(=O)N2CCc3ccccc32)cc1C(=O)N1CCN(C=O)CC1,i,-13.6%,-11.2%,-0.3%,-1.5%
CCCCc1ccc(/C=C(\C#N)C(N)=S)s1,i,-41.2%,39.8µM*,-37.1%[11.3 µM],?
Cc1ccc2nc3c(c(Nc4ccc(C)c(C)c4)c2c1)CCC3,17.8µM*,-27.7%,-15.8%,?,?
COc1ccc(-c2[nH]nc3nc(N4CCN(C(=O)c5ccoc5)CC4)cc(C(F)(F)F)c23)cc1,20µM*,-38.7%,0.0%,20µM*,?
CCOC(=O)CN1C(c2ccc(O)cc2)Nc2ccc(Br)cc2C1c1ccccc1 (centres undefined),20µM*,-95.8%,-13.4%,?,?
COC/C=C/C1=CC2=CC(=O)C(C)(OC(=O)c3cnc4ccccc4n3)C(=O)C2=CN1Cc1ccccc1 (centres undefined),nt,-17.4%,?,?,11.2µM*
Cc1ccc(Cn2cc(/C=N/Nc3ccc([N+](=O)[O-])cn3)c3ccccc32)cc1,i,-33.0%,-6.2%,-15.3%,4.47µM*
Cc1cc2c(cc1C)N(C(=O)CCl)CC(=O)N2,?,-86.2%,nt,nt,?

# Source: PubChem BioAssay
